According to the supplement of paper PMC8728848:
Only a selection was taken, and the strongest signals are over-represented in it overall.

Assays:
Experiment in all cases: glycan array binding signal (z-score within array); higher = stronger binding
Conditions in all cases: glycan notation: IUPAC condensed, linker removed
[1] = molecular target: Fuc(a1-2)Gal(b1-4)GlcNAc
Method in brief: (§1)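 Arrays were curated from the Consortium for Functional Glycomics database, 3228 in total, and kept only where the protein sequence was available. Binding is expressed as a within-array Z-score. This score was averaged across arrays of the same protein sequence at different concentrations or buffers and across linkers, and negative values can be read as non-binding.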

[2] = molecular target: Fuc(a1-2)Gal(b1-4)GlcNAc(b1-2)Man(a1-3)[Fuc(a1-2)Gal(b1-4)GlcNAc(b1-2)Man(a1-6)]Man(b1-4)GlcNAc(b1-4)[Fuc(a1-6)]GlcNAc
Method in brief: as §1

[3] = molecular target: Fuc(a1-2)Gal(b1-4)GlcNAc(b1-3)Gal(b1-4)GlcNAc
Method in brief: as §1

[4] = molecular target: Fuc(a1-2)[Gal(a1-3)]Gal
Method in brief: as §1

[5] = molecular target: Fuc(a1-2)[GalNAc(a1-3)]Gal(b1-4)GlcNAc(b1-6)GalNAc
Method in brief: as §1

[6] = molecular target: Fuc(a1-2)[GalNAc(a1-3)]Gal(b1-4)[Fuc(a1-3)]GlcNAc
Method in brief: as §1

[7] = molecular target: Fuc(a1-3)[GalNAc(b1-4)]GlcNAc
Method in brief: as §1

[8] = molecular target: Gal(a1-3)Gal(b1-3)GlcNAc(b1-3)GalNAc
Method in brief: as §1

[9] = molecular target: Gal(a1-3)Gal(b1-3)GlcNAc(b1-6)GalNAc
Method in brief: as §1

[10] = molecular target: Gal(a1-3)Gal(b1-4)GlcNAc(b1-2)Man(a1-3)[Gal(a1-3)Gal(b1-4)GlcNAc(b1-2)Man(a1-6)]Man(b1-4)GlcNAc(b1-4)GlcNAc
Method in brief: as §1

[11] = molecular target: Gal(a1-4)Gal(b1-4)GlcNAc(b1-3)Gal(b1-4)Glc
Method in brief: as §1

[12] = molecular target: Gal(b1-3)Gal(b1-4)GlcNAc
Method in brief: as §1

[13] = molecular target: Gal(b1-3)GalNAc(b1-4)Gal(b1-4)Glc
Method in brief: as §1

[14] = molecular target: Gal(b1-3)GlcNAc(b1-2)Man(a1-3)[GlcNAc(b1-4)][Gal(b1-3)GlcNAc(b1-2)Man(a1-6)]Man(b1-4)GlcNAc(b1-4)GlcNAc
Method in brief: as §1

[15] = molecular target: Gal(b1-3)GlcNAc(b1-6)Gal(b1-4)GlcNAc
Method in brief: as §1

[16] = molecular target: Gal(b1-3)[Fuc(a1-4)]GlcNAc(b1-3)Gal(b1-4)[Fuc(a1-3)]GlcNAc
Method in brief: as §1

[17] = molecular target: Gal(b1-4)GalNAc(b1-3)[Fuc(a1-2)]Gal(b1-4)GlcNAc
Method in brief: as §1

[18] = molecular target: Gal(b1-4)GlcNAc(b1-2)Man(a1-3)[Gal(b1-4)GlcNAc(b1-2)Man(a1-6)]Man(b1-4)GlcNAc(b1-4)[Fuc(a1-6)]GlcNAc
Method in brief: as §1

[19] = molecular target: Gal(b1-4)GlcNAc(b1-3)Gal(b1-3)GlcNAc
Method in brief: as §1

[20] = molecular target: Gal(b1-4)GlcNAc(b1-3)Gal(b1-4)GlcNAc(b1-2)Man(a1-3)[Gal(b1-4)GlcNAc(b1-3)Gal(b1-4)GlcNAc(b1-2)Man(a1-6)]Man(b1-4)GlcNAc(b1-4)GlcNAc
Method in brief: as §1

[21] = molecular target: Gal(b1-4)GlcNAc(b1-3)Gal(b1-4)GlcNAc(b1-3)Gal(b1-4)GlcNAc(b1-2)Man(a1-3)[Gal(b1-4)GlcNAc(b1-3)Gal(b1-4)GlcNAc(b1-3)Gal(b1-4)GlcNAc(b1-2)Man(a1-6)]Man(b1-4)GlcNAc(b1-4)GlcNAc
Method in brief: as §1

[22] = molecular target: Gal(b1-4)GlcNAc(b1-3)Gal(b1-4)GlcNAc(b1-3)GalNAc
Method in brief: as §1

[23] = molecular target: Gal(b1-4)GlcNAc(b1-3)Gal(b1-4)GlcNAc(b1-3)[Gal(b1-4)GlcNAc(b1-3)Gal(b1-4)GlcNAc(b1-6)]GalNAc
Method in brief: as §1

[24] = molecular target: Gal(b1-4)GlcNAc(b1-3)Gal(b1-4)GlcNAc(b1-6)[Gal(b1-3)]GalNAc
Method in brief: as §1

[25] = molecular target: Gal4S(b1-4)GlcNAc
Method in brief: as §1

[26] = molecular target: Gal6P(b1-4)GlcNAc
Method in brief: as §1

[27] = molecular target: GalNAc(b1-3)GalNAc
Method in brief: as §1

[28] = molecular target: GalNAc(b1-6)GalNAc
Method in brief: as §1

[29] = molecular target: GlcNAc(b1-2)[GlcNAc(b1-4)]Man(a1-3)[GlcNAc(b1-4)][GlcNAc(b1-2)[GlcNAc(b1-6)]Man(a1-6)]Man(b1-4)GlcNAc(b1-4)[Fuc(a1-6)]GlcNAc
Method in brief: as §1

[30] = molecular target: GlcNAc(b1-2)[GlcNAc(b1-6)]Man(a1-6)[GlcNAc(b1-2)Man(a1-3)]Man(b1-4)GlcNAc(b1-4)GlcNAc
Method in brief: as §1

[31] = molecular target: GlcNAc(b1-3)Gal(b1-4)GlcNAc(b1-3)Gal(b1-4)GlcNAc(b1-3)Gal(b1-4)GlcNAc(b1-3)Gal(b1-4)GlcNAc(b1-2)Man(a1-3)[GlcNAc(b1-3)Gal(b1-4)GlcNAc(b1-3)Gal(b1-4)GlcNAc(b1-3)Gal(b1-4)GlcNAc(b1-3)Gal(b1-4)GlcNAc(b1-2)Man(a1-6)]Man(b1-4)GlcNAc(b1-4)[Fuc(a1-6)]GlcNAc
Method in brief: as §1

[32] = molecular target: GlcNAc(b1-4)Gal(b1-4)GlcNAc
Method in brief: as §1

[33] = molecular target: GlcNAc(b1-4)GlcNAc(b1-4)GlcNAc(b1-4)GlcNAc(b1-4)GlcNAc
Method in brief: as §1

[34] = molecular target: GlcNAc6S(b1-3)Gal(b1-4)GlcNAc
Method in brief: as §1

[35] = molecular target: Man(a1-2)Man(a1-3)[Man(a1-2)Man(a1-6)]Man(a1-6)[Man(a1-2)Man(a1-2)Man(a1-3)]Man
Method in brief: as §1

[36] = molecular target: Man(a1-3)[Man(a1-6)]Man(a1-6)[Man(a1-2)Man(a1-3)]Man(b1-4)GlcNAc(b1-4)GlcNAc
Method in brief: as §1

[37] = molecular target: Neu5Ac(a2-3)Gal(b1-3)GalNAc6S
Method in brief: as §1

[38] = molecular target: Neu5Ac(a2-3)Gal(b1-3)GlcNAc(b1-2)Man(a1-3)[GlcNAc(b1-4)][Neu5Ac(a2-3)Gal(b1-3)GlcNAc(b1-2)Man(a1-6)]Man(b1-4)GlcNAc(b1-4)GlcNAc
Method in brief: as §1

[39] = molecular target: Neu5Ac(a2-3)Gal(b1-3)[Neu5Ac(a2-6)]GlcNAc(b1-3)[Fuc(a1-3)[Gal(b1-4)]GlcNAc(b1-6)]Gal(b1-4)Glc
Method in brief: as §1

[40] = molecular target: Neu5Ac(a2-3)Gal(b1-4)GlcNAc(b1-2)[Neu5Ac(a2-3)Gal(b1-4)GlcNAc(b1-2)]Man(a1-6)[Neu5Ac(a2-3)Gal(b1-4)GlcNAc(b1-2)Man(a1-3)][GlcNAc(b1-4)]Man(b1-4)GlcNAc(b1-4)GlcNAc
Method in brief: as §1

[41] = molecular target: Neu5Ac(a2-3)Gal(b1-4)GlcNAc(b1-2)[Neu5Ac(a2-3)Gal(b1-4)GlcNAc(b1-6)]Man(a1-6)[Neu5Ac(a2-3)Gal(b1-4)GlcNAc(b1-2)Man(a1-3)]Man(b1-4)GlcNAc(b1-4)GlcNAc
Method in brief: as §1

[42] = molecular target: Neu5Ac(a2-3)Gal(b1-4)GlcNAc(b1-3)Gal(b1-4)GlcNAc
Method in brief: as §1

[43] = molecular target: Neu5Ac(a2-3)Gal(b1-4)GlcNAc(b1-3)Gal(b1-4)GlcNAc(b1-2)Man(a1-3)[Neu5Ac(a2-3)Gal(b1-4)GlcNAc(b1-3)Gal(b1-4)GlcNAc(b1-2)Man(a1-6)]Man(b1-4)GlcNAc(b1-4)GlcNAc
Method in brief: as §1

[44] = molecular target: Neu5Ac(a2-3)Gal(b1-4)GlcNAc(b1-3)Gal(b1-4)GlcNAc(b1-3)Gal(b1-4)GlcNAc(b1-2)Man(a1-3)[Neu5Ac(a2-3)Gal(b1-4)GlcNAc(b1-3)Gal(b1-4)GlcNAc(b1-3)Gal(b1-4)GlcNAc(b1-2)Man(a1-6)]GalNAc
Method in brief: as §1

[45] = molecular target: Neu5Ac(a2-3)Gal6S(b1-4)[Fuc(a1-3)]GlcNAc
Method in brief: as §1

[46] = molecular target: Neu5Ac(a2-3)[GalNAc(b1-4)]Gal(b1-4)GlcNAc(b1-3)GalNAc
Method in brief: as §1

[47] = molecular target: Neu5Ac(a2-6)Gal(b1-4)GlcNAc(b1-2)Man(a1-3)Man(b1-4)GlcNAc(b1-4)GlcNAc
Method in brief: as §1

[48] = molecular target: Neu5Ac(a2-6)Gal(b1-4)GlcNAc(b1-3)Gal(b1-4)GlcNAc(b1-3)Gal(b1-4)GlcNAc(b1-2)Man(a1-3)[Neu5Ac(a2-6)Gal(b1-4)GlcNAc(b1-3)Gal(b1-4)GlcNAc(b1-3)Gal(b1-4)GlcNAc(b1-2)Man(a1-6)]GalNAc
Method in brief: as §1

[49] = molecular target: Neu5Ac(a2-6)Gal(b1-4)GlcNAc(b1-3)Gal(b1-4)GlcNAc(b1-3)[Neu5Ac(a2-6)Gal(b1-4)GlcNAc(b1-3)Gal(b1-4)GlcNAc(b1-6)]GalNAc
Method in brief: as §1

[50] = molecular target: Neu5Ac(a2-8)Neu5Ac(a2-3)Gal(b1-4)Glc
Method in brief: as §1

B1: CBM13 2a (Mycobacterium tuberculosum), P64849 (protein)
chain: DGPVQLKSRLGDVCLDAPSGSWFSPLVINPCNGTDFQRWNLTDDRQVESVAFPGECVNIGNALWARLQPCVNWISQHWTVQPDGLVKSDLDACLTVLGGPDPGTWVSTRWCDPNAPDQQWDSVPLEHHHHHH
glycan array binding signal (z-score) [1]: -0.294
glycan array binding signal (z-score) [2]: 0.023
glycan array binding signal (z-score) [3]: -0.362
glycan array binding signal (z-score) [4]: -0.26
glycan array binding signal (z-score) [5]: -0.303
glycan array binding signal (z-score) [6]: 0.434
glycan array binding signal (z-score) [7]: -0.31
glycan array binding signal (z-score) [8]: -0.132
glycan array binding signal (z-score) [9]: -0.286
glycan array binding signal (z-score) [10]: -0.178
glycan array binding signal (z-score) [11]: -0.267
glycan array binding signal (z-score) [12]: -0.121
glycan array binding signal (z-score) [13]: -0.32
glycan array binding signal (z-score) [14]: -0.203
glycan array binding signal (z-score) [15]: -0.345
glycan array binding signal (z-score) [16]: -0.184
glycan array binding signal (z-score) [17]: -0.335
glycan array binding signal (z-score) [18]: 0.207
glycan array binding signal (z-score) [19]: -0.187
glycan array binding signal (z-score) [20]: 3.82
glycan array binding signal (z-score) [21]: 3.22
glycan array binding signal (z-score) [22]: 6.08
glycan array binding signal (z-score) [23]: 4.69
glycan array binding signal (z-score) [24]: 5.73
glycan array binding signal (z-score) [25]: -0.154
glycan array binding signal (z-score) [26]: -0.708
glycan array binding signal (z-score) [27]: -0.167
glycan array binding signal (z-score) [28]: -0.3
glycan array binding signal (z-score) [29]: -0.406
glycan array binding signal (z-score) [30]: 0.094
glycan array binding signal (z-score) [31]: -0.169
glycan array binding signal (z-score) [32]: -0.553
glycan array binding signal (z-score) [33]: -0.213
glycan array binding signal (z-score) [34]: -0.288
glycan array binding signal (z-score) [35]: -0.338
glycan array binding signal (z-score) [36]: 6.51
glycan array binding signal (z-score) [37]: -0.262
glycan array binding signal (z-score) [38]: -0.103
glycan array binding signal (z-score) [39]: -0.258
glycan array binding signal (z-score) [40]: -0.048
glycan array binding signal (z-score) [41]: -0.017
glycan array binding signal (z-score) [42]: -0.249
glycan array binding signal (z-score) [43]: 7.02
glycan array binding signal (z-score) [44]: 9.05
glycan array binding signal (z-score) [45]: -0.271
glycan array binding signal (z-score) [46]: 4.49
glycan array binding signal (z-score) [47]: -0.031
glycan array binding signal (z-score) [48]: 4.67
glycan array binding signal (z-score) [49]: 8.64
glycan array binding signal (z-score) [50]: -0.117
